The panel holds about 83,000 compounds, 20% with a hit somewhere; the sample as a whole holds those more often.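 Assay: single dose, 48 h. Readout: percent growth (0 = no net growth; negative = cell death). Active: <10.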 Activity calls are given as the source filed them.
Key:
Assay in all cases: NCI-60 one-dose screen, 48 h (100 = growth as untreated, 0 = no growth, -100 = all killed)
Settings in all cases: 10 µM unless noted
T-47D breast = system: T-47D breast
BT-549 breast = system: BT-549 breast
MDA-MB-435 melanoma = system: MDA-MB-435 melanoma
SW-620 colon = system: SW-620 colon
MCF7 breast = system: MCF7 breast
HCT-116 colon = system: HCT-116 colon
HCC-2998 colon = system: HCC-2998 colon
KM12 colon = system: KM12 colon

Measured: growth

Fc1cccc(Oc2ccc(Nc3ncnc4ccc(OCCCN5CCOCC5)cc34)cc2Cl)c1
inactive: T-47D breast 36% | BT-549 breast 79% | MDA-MB-435 melanoma 54.3% | SW-620 colon 61.1% | MCF7 breast 50.4% | HCT-116 colon 69.4% | HCC-2998 colon 57% | KM12 colon 45.9%

CCOc1ccccc1Cn1ccnc1CCc1c(Cl)c(O)cc(O)c1C(=O)OC
inactive: T-47D breast 92.4% | BT-549 breast 98.8% | MDA-MB-435 melanoma 110% | SW-620 colon 104% | MCF7 breast 91.7% | HCT-116 colon 89.3% | HCC-2998 colon 97.8% | KM12 colon 98.4%

C#Cc1c2c(c(OC)c3c1OCO3)[C@H]([C@H]1OC(=O)c3c1ccc(OC)c3OC)N(C)CC2
active: MDA-MB-435 melanoma 7.84%
inactive: T-47D breast 86.7% | BT-549 breast 90% | SW-620 colon 84.5% | MCF7 breast 55.5% | HCT-116 colon 89.8% | HCC-2998 colon 86.4% | KM12 colon 59.9%

C=C(C)[C@@H]1CC[C@]2(CO)CC[C@]3(C)[C@H](CC[C@@H]4[C@@]5(C)CC[C@H](NCO)C(C)(C)[C@@H]5CC[C@]43C)[C@@H]12
inactive: BT-549 breast 74.3%
active: T-47D breast -42.9% | MDA-MB-435 melanoma -84.5% | SW-620 colon -79.7% | MCF7 breast -62.8% | HCT-116 colon -62.1% | HCC-2998 colon -63.3% | KM12 colon -77.5%

COC1=CC(c2ccc[nH]2)=N/C1=C\c1[nH]c(C)c(CC(=O)NCc2ccccc2)c1C
inactive: T-47D breast 15.1% | BT-549 breast 40.2% | MDA-MB-435 melanoma 15.9% | SW-620 colon 20.6% | MCF7 breast 11% | HCC-2998 colon 13.9%
active: HCT-116 colon 2.09% | KM12 colon -46.1%

CC(=O)c1c(C)nc2ccccc2c1/C=C/c1ccc(F)cc1
inactive: T-47D breast 53.8% | BT-549 breast 87.1% | MDA-MB-435 melanoma 103% | SW-620 colon 97.1% | MCF7 breast 77.3% | HCT-116 colon 74.6% | HCC-2998 colon 99% | KM12 colon 90.7%

CC(=O)Oc1ccc(C)cc1C
inactive: T-47D breast 97.9% | BT-549 breast 90.8% | MDA-MB-435 melanoma 113% | SW-620 colon 108% | MCF7 breast 77.7% | HCT-116 colon 98.3% | HCC-2998 colon 112% | KM12 colon 103%

O=C(CN1CCCCC1)Nc1nc(-c2cc3ccccc3oc2=O)cs1
inactive: T-47D breast 87.7% | BT-549 breast 100% | MDA-MB-435 melanoma 104% | SW-620 colon 99.2% | MCF7 breast 88.7% | HCT-116 colon 101% | HCC-2998 colon 104% | KM12 colon 99.9%

COc1ccc(C(O)c2cc3c(N)c(C(=O)Nc4cccc(Br)c4)sc3nc2C)cc1 (stereo unspecified)
active: BT-549 breast 3.53% | MDA-MB-435 melanoma -33.4% | MCF7 breast 9.88% | HCT-116 colon 6.39% | HCC-2998 colon -33.9% | KM12 colon 0.956%
inactive: T-47D breast 53.2% | SW-620 colon 23.7%

O=C1/C(=C/c2ccccc2Br)COc2ccc(O)cc21
active: MCF7 breast 9.13%
inactive: T-47D breast 83.7% | BT-549 breast 53.9% | MDA-MB-435 melanoma 40.9% | SW-620 colon 18.3% | HCT-116 colon 18.6% | HCC-2998 colon 100% | KM12 colon 23.9%

CCC(=C(c1ccc(OCCN2CCCCC2)cc1)c1ccc(OCCN2CCCCC2)cc1)c1ccc(Cl)cc1
active: T-47D breast -68.3% | BT-549 breast -91.7% | MDA-MB-435 melanoma -96.2% | SW-620 colon -84.1% | MCF7 breast -79.9% | HCT-116 colon -91.1% | HCC-2998 colon -87% | KM12 colon -84%

Oc1c(Br)cc(Br)c2ccc(Cn3cc(-c4ccccc4C(F)(F)F)nn3)nc12
inactive: T-47D breast 83.8% | BT-549 breast 107% | MDA-MB-435 melanoma 93.1% | SW-620 colon 73.5% | MCF7 breast 71.5% | HCT-116 colon 49.1% | HCC-2998 colon 110% | KM12 colon 100%

O=C(CN1C(=O)NC2NC(=O)NC21)N/N=C/c1ccccc1[N+](=O)[O-] (stereo unspecified)
inactive: T-47D breast 104% | BT-549 breast 97.9% | MDA-MB-435 melanoma 104% | SW-620 colon 105% | MCF7 breast 85.1% | HCT-116 colon 107% | HCC-2998 colon 118% | KM12 colon 104%

Cn1ccnc1C(=O)/C=C/c1ccc(C(=O)Nc2ccc(Cl)cc2)cc1
active: T-47D breast 9.37% | BT-549 breast -7.95% | SW-620 colon -46.8% | HCT-116 colon -49% | HCC-2998 colon -10.1% | KM12 colon -49.8%
inactive: MDA-MB-435 melanoma 23.8% | MCF7 breast 12.6%

N#Cc1c(-c2ccccc2)cc(-c2ccc(Nc3nc(Nc4ccc(Cl)cc4)nc(Nc4ccc(Cl)cc4)n3)cc2)nc1N
active: T-47D breast -39.5% | BT-549 breast -68.1% | MDA-MB-435 melanoma -34.4% | SW-620 colon -39.2% | HCT-116 colon 4.99% | HCC-2998 colon -14.3%
inactive: MCF7 breast 22% | KM12 colon 50.1%

O=C(O)CCCN1C(=O)/C(=C/c2cn(-c3ccccc3)nc2-c2ccc([N+](=O)[O-])cc2)SC1=S
inactive: T-47D breast 61.6% | BT-549 breast 55.1% | MDA-MB-435 melanoma 48.6% | SW-620 colon 65.7% | MCF7 breast 52.3% | HCT-116 colon 36.9% | HCC-2998 colon 64.6% | KM12 colon 54.1%

C[PH+](c1nc2ccccc2nc1[PH+](C)C(C)(C)C)C(C)(C)C.C[PH+](c1nc2ccccc2nc1[PH+](C)C(C)(C)C)C(C)(C)C.[Au+].[Cl-] (stereo unspecified)
active: T-47D breast -79.9% | BT-549 breast -74.4% | MDA-MB-435 melanoma -79.3% | SW-620 colon -100% | MCF7 breast -84.3% | HCT-116 colon -100% | HCC-2998 colon -100% | KM12 colon -99.3%

CCOC(=O)c1c(NC(=O)c2ccc(Cl)cc2)sc2c(CN(C)C)c(O)ccc12
active: HCC-2998 colon -71.7%
inactive: T-47D breast 71.4% | BT-549 breast 100% | MDA-MB-435 melanoma 76.7% | SW-620 colon 28.1% | MCF7 breast 66.6% | HCT-116 colon 70.7% | KM12 colon 87.9%

O=C(c1ccncc1)N1N=C(c2ccc(Cl)cc2)C[C@H]1c1cn(-c2ccccc2)nc1-c1ccccc1
inactive: T-47D breast 87.6% | BT-549 breast 92.5% | MDA-MB-435 melanoma 89.3% | SW-620 colon 101% | MCF7 breast 74.8% | HCT-116 colon 73.5% | HCC-2998 colon 92.2% | KM12 colon 86.1%

C=CCn1c(SCC(=O)Nc2ccc(C(=O)/C=C/c3ccc(Cl)cc3)cc2)nnc1-c1ccc(Br)cc1
active: HCT-116 colon -80.4%
inactive: T-47D breast 88.9% | BT-549 breast 87.4% | MDA-MB-435 melanoma 26.9% | SW-620 colon 82.5% | MCF7 breast 13.4% | HCC-2998 colon 93.8% | KM12 colon 69.9%

COc1ccc(/C=N\Nc2nc(SCCC(C)C)nc(-c3ccc(OC)cc3)c2C#N)cc1
inactive: T-47D breast 23.1% | BT-549 breast 93.1% | MDA-MB-435 melanoma 71.2% | SW-620 colon 49.6% | MCF7 breast 63.5% | HCT-116 colon 21.1% | HCC-2998 colon 82.1% | KM12 colon 83%

CCCCCN1C(=O)/C(=c2\sc3n(c2=O)C2C(NN=3)N(CC)C(=O)N2CC)c2ccccc21 (stereo unspecified)
active: MDA-MB-435 melanoma -60.1% | SW-620 colon -42.1% | HCT-116 colon -72.1% | HCC-2998 colon -17.1% | KM12 colon -52.9%
inactive: T-47D breast 23.3% | BT-549 breast 19.5% | MCF7 breast 12%

COc1ccc(Nc2nnc(-c3ccc(OC)c(OC)c3)o2)cc1
inactive: T-47D breast 79.1% | BT-549 breast 61.8% | MDA-MB-435 melanoma 109% | SW-620 colon 97.7% | MCF7 breast 90.9% | HCT-116 colon 77.8% | HCC-2998 colon 120% | KM12 colon 85.1%

OB1OCc2cc(/C=C/c3cccc(C(F)(F)F)c3)ccc21
inactive: T-47D breast 20.4% | MDA-MB-435 melanoma 20.8% | SW-620 colon 15.5% | MCF7 breast 21.8% | HCC-2998 colon 32.5% | KM12 colon 14.6%
active: BT-549 breast 8.09% | HCT-116 colon 0.518%

COC(CC(F)F)c1cn(S(=O)(=O)c2ccc(C)cc2)c2ccccc12 (stereo unspecified)
active: MDA-MB-435 melanoma -43.8%
inactive: T-47D breast 30.8% | BT-549 breast 34.9% | SW-620 colon 12.9% | MCF7 breast 13.6% | HCT-116 colon 17.2% | HCC-2998 colon 63.3% | KM12 colon 19.3%

CCOc1nc(-c2ccccc2)cc2c(O)c(C(=O)N/N=C/c3ccccc3)[nH]c(=O)c12
inactive: T-47D breast 110% | BT-549 breast 167% | MDA-MB-435 melanoma 123% | SW-620 colon 100% | MCF7 breast 101% | HCT-116 colon 111% | KM12 colon 109%
active: HCC-2998 colon 8.59%

Cn1cc(-c2csc(-c3cn(C(=O)OC(C)(C)C)c4ccc(Br)cc34)n2)c2ccnc(Cl)c21
inactive: T-47D breast 66.8% | BT-549 breast 63.9% | MDA-MB-435 melanoma 63.7% | SW-620 colon 75.8% | MCF7 breast 82.8% | HCT-116 colon 64.7% | HCC-2998 colon 95% | KM12 colon 90.4%

Source: PubChem BioAssay (NCI)
